# High-throughput results from PubChem BioAssay.
# Hits are enriched below; roughly 7.5% of the tested compounds scored in any of these assays.
# FLuc modulator – firefly luciferase modulation, counter-screen for miR-21 project; hit rate 6.9% among 360,000; purified FLuc, Km substrates, luminescence inhibition; Potency, µM (highest dose often 57.5 µM), inactives show at the highest dose activity change, negative = inhibition, most hits filed as inhibitors;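 also: plate controls were vehicle for no effect and reference inhibitor for full effect; nearly all actives have a fitted effect of over 55% in size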
# Target sequence (P08659 whole entry, looked up): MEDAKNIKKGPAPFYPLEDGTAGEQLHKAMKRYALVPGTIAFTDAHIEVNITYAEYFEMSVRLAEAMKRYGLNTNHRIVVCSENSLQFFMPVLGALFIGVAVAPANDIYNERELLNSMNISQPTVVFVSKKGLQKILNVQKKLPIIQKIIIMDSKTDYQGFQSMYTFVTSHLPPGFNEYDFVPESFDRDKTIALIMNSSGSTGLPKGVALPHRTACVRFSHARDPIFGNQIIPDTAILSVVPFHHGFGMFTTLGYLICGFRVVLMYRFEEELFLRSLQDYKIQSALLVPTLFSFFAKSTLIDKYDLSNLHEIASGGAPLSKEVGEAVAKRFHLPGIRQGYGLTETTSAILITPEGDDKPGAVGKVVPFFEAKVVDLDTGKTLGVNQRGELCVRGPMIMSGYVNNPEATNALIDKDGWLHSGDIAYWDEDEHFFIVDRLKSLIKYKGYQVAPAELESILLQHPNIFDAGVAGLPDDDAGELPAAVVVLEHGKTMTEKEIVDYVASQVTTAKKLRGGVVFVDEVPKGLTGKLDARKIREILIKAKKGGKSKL
#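 Purified P. pyralis luciferase, 10 nM final, with Km-level 10 uM D-luciferin and 10 uM ATP in 50 mM Tris acetate pH 7.5, 10 mM Mg acetate, 0.01% Tween-20, 0.05% BSA; 6-point qHTS titration about 60 µM downward; luminescence read.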
# ELG1 genotox – inducers of genotoxicity in HEK293T ELG1-luciferase cells; AID 504466; HEK293T ELG1-luciferase reporter, luminescence, 16 h; hit rate 1.3% among 330,000; Potency, µM (doses to about 46 µM), for inactives: top-dose activity change, positive = activation, usual class: activators; also: % of control where 0% means no effect; nearly all actives have a fitted effect of over 60% in size
#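 Genotoxicity was scored as increased ELG1-luciferase reporter signal, measured by ONE-Glo luminescence (30 min, room temperature). Compound or vehicle exposure of the HEK293T reporter cells lasted 16 hr at 37°C.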
# Luc counter – blocks Kinase-Glo luciferase, a counter-screen artifact; Q27757; Kinase-Glo luciferase, ATP luminescence, 8 min; Potency, µM (titrated, usually from 38.3 µM), inactives show at the highest dose activity change, negative = inhibition, actives largely listed as inhibitors; hit rate 0.28% among 200,000; AID 1379; also: % is scaled to controls: 0 for no effect and ±100 for the full control effect; nearly all actives have a fitted effect of over 60% in size
#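 Kinase-Glo luciferase light output from ATP and luciferin was measured with 10 uM ATP, within the enzyme's linear range. Buffer: 50 mM imidazole pH 7.2, 50 mM KCl, 7 mM MgCl2, 0.01% Tween 20, 0.05% BSA; luminescence read after 8 min at ambient temperature.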
# NPC1 promoter act – activates the NPC1 promoter; Potency, µM (titrated, usually from 9.22 µM), inactives show at the highest dose activation, usual class: activators; AID 485313; Huh7 NPC1 promoter luciferase reporter, 24 h; hit rate 2.4% among 320,000; also: % of control where 0% means no effect; nearly all actives have a fitted effect of over 60% in size
#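 Huh7 reporter cells (NPC1 promoter driving luciferase) are dosed with compound for 24 h at 37 °C, 5% CO2; luciferase detection reagent is then added and luminescence measured after 10 min at ambient temperature.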
# SMN2 splice up – enhancers of SMN2 splice variant expression | HEK293 SMN2-luciferase splicing reporter, luminescence, 30-36 h | Potency, µM (titrated, usually from 46.1 µM), for the others: at the top dose activity change, positive = activation, actives largely listed as activators | hit rate 2.8% among 210,000; also: % of control where 0% means no effect; nearly all actives have a fitted effect of over 55% in size
#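 HEK293 cells carry an SMN2 minigene-luciferase reporter in which exon 7 inclusion puts luciferase in frame. Cells were seeded at 2000 cells/well, attached for 10-12 hours, then exposed to compounds for 30-36 hours at 37C before ONE-Glo luminescence.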
# Rab9 prom act – Rab9 promoter activation. Huh7 Rab9 promoter-luciferase reporter, luminescence, 24 h. Potency, µM (series often up to 9.22 µM), for inactives: top-dose activation, negative = inhibition, actives largely listed as activators. hit rate 2.8% among 320,000. AID 485297; also: % of control where 0% means no effect; nearly all actives have a fitted effect of over 60% in size
#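 Cell-based reporter: Huh7 stable for Rab9 promoter-driven luciferase, plated in reduced-serum medium with 10% FBS at 1500 cells/well, compound-treated 24 h at 37 °C, luminescence read after 10 min reagent.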
# The depositor's hits bear a star; ? = inconclusive; nt = not tested or not shown; [ ] = another dose, or the depositor's remark. Calls follow the shape of the dose curve; as a rule, active = well fitted curve in the direction sought with a large enough effect; inconclusive = small, poorly fitted or top-dose-only effect, or another doubt; inactive = no such curve, though single readings can be large; an effect the other way counts as inactive or inconclusive. Potency is read from the fitted curve at half-maximal effect.
SMILES,FLuc modulator,ELG1 genotox,Luc counter,NPC1 promoter act,SMN2 splice up,Rab9 prom act
O=C(c1ccccc1)N1CCCCCC1,0%,1%,3%,0%,-13%,-4%
Nc1ncnc2c1ncn2Cc1ccccc1,4%,8%,0%,-2%,-5%,-2%
CC(C)(C)c1cc(NCCCn2ccnc2)n2ncc(-c3ccccc3)c2n1,5.4µM*,?,nt,2µM*,nt,2.2µM*
Cc1cc(Cl)ccc1OCc1nc(-c2ccc(-n3cccc3)cc2)no1,-1%,nt,nt,nt,-8%,nt
Fc1ccc(CSc2nc3ccccc3[nH]2)cc1,4.8µM*,?,-16%,2.8µM*,11µM*,1.4µM*
CC1C(=O)CCC2[C@]1(C)CCC1[C@]2(C)CC[C@@]2(C)C3CC(C)(C)CC[C@]3(C)CC[C@@]12C (stereo partly drawn),nt,nt,-1%,nt,2%,nt
Cc1ccc(OCC(=O)NCC(=O)OCc2cc(=O)n3nc(CC(C)C)sc3n2)cc1,0%,nt,nt,nt,nt,nt
O=C(CSc1nccn1Cc1ccccc1)Nc1nc2ccccc2s1,17µM*,nt,nt,nt,nt,nt
Cc1noc(C)c1C(=O)N1CCC2(CCCN(C(c3ccccc3)c3ccccc3)C2)CC1,nt,nt,-2%,nt,-20%,nt
CC(C)c1ccc(/C=C/C(=O)Nc2nncs2)cc1,0.76µM*,?,-2%,0.89µM*,18µM*,0.5µM*
C(=N\N1CCOCC1)/c1nc(-c2ccccc2)n2ccccc12,-4%,3%,-1%,1%,4%,9%
CCCOC(=O)c1ccc(NC(=O)c2ccccc2OC)cc1,?,16%,-3%,10%,-18%,14%
Cc1nc(N2CCN(C(=O)c3ccco3)CC2)nc2c1C(=O)CCC2,0.76µM*,0.46µM*,nt,0.32µM*,nt,0.1µM*
COc1ccccc1N=c1oc2cc(O)ccc2cc1C(N)=O,13µM*,0%,?,6%,-5%,2%
Cc1ccc(C(=O)Nc2cccc(O)c2)cc1S(=O)(=O)N1CCCCCC1,15µM*,6%,nt,29%,-5%,?
COc1ccccc1NC(=O)Nc1ccc(F)c(F)c1,17µM*,1%,-23%,12%,28%,18%
O=C(CSc1nnc(-c2ccccc2Cl)o1)N1CCOCC1,19µM*,?,nt,2.2µM*,nt,3.5µM*
CCCCOC(=O)Nc1nc2ccccc2s1,1.1µM*,?,-7%,2.8µM*,25µM*,4µM*
CC1CCc2c(sc3ncn(CC(=O)N=Nc4c(O)[nH]c5ccccc45)c(=O)c23)C1 (stereo not drawn),0%,-2%,nt,-3%,nt,-6%
Cn1cccc1C(=O)Nc1nc(-c2ccccn2)cs1,8.5µM*,16%,11µM*,2µM*,25%,1.8µM*
COc1ccccc1-n1c(SCc2cc(=O)oc3cc(O)ccc23)nc2ccccc2c1=O,?,0%,0%,2%,23%,-3%
COc1ccc(-c2csc(NC(=O)CSCC(=O)Nc3cc(C)on3)n2)cc1,?,1%,nt,8%,nt,1%
O=C(c1cnn(-c2ccccc2)c1)c1cc(F)ccc1O,13µM*,?,nt,?,nt,?
CCCCN(C(=O)c1ccncc1)c1c(N)n(CCC)c(=O)[nH]c1=O,nt,0%,nt,nt,nt,nt
CCc1cccc(C)c1NC(=O)Cn1cc2c(n1)CCCCC2,7%,nt,nt,nt,-7%,nt
SMILES,FLuc modulator,ELG1 genotox,Luc counter,NPC1 promoter act,SMN2 splice up,Rab9 prom act
CCOc1ccc(C(=O)Nc2ccc(-c3nc4cc(C)ccc4o3)cc2)cc1,-14%,nt,nt,nt,nt,nt
CC(=O)c1cccc(NC(=O)C2CCN(C(=O)c3ccc([N+](=O)[O-])cc3)CC2)c1,-1%,-7%,2%,-1%,10%,-8%
CN(Cc1ccccc1)Cn1ccnc1,nt,nt,-3%[7.66 µM],nt,-2%[9.22 µM],nt
Cc1ccc(S(=O)(=O)NCCn2nc(C)nc2C)cc1,-1%,-2%,nt,4%,nt,3%
CN1CCN(C(CNC(=O)C(=O)Nc2ccc3c(c2)OCCO3)c2ccc(F)cc2)CC1 (stereo not drawn),2%,-1%,nt,0%,nt,1%
CC(C)c1ccc(NC(=S)NNC(=O)c2cccs2)cc1,21µM*,?,-2%,?,?,?
c1ccc(CN2CCN(c3nc4ccccc4c4ccccc34)CC2)cc1,0%,-6%,-1%,2%,-19%,-4%
CCCCCCCCCC(=O)OCC(CO)OC(=O)CCCCCCCCC (stereo not drawn),nt,nt,0%,nt,-4%,nt
C/C(=N\NC(=O)C1CC1)c1ccc(NC(=O)c2ccc(Br)o2)cc1,-4%,?,-8%,?,22%,12%[1.84 µM]
O=C(Nc1ccccn1)c1ccc2ccccc2n1,0.95µM*,?,?,?,11µM*,4.5µM*
Cc1cc(C(=O)C(C)Cl)c(C)n1Cc1ccco1 (stereo not drawn),-1%,-3%,1%,-2%,-11%,5%
CCCCc1ccc(NC(=O)CSc2nc(=O)n3cc(C)ccc3n2)cc1,-4%,0%,nt,0%,nt,-7%
O=C(Cc1nnc(NC(=O)Nc2ccccc2)s1)Nc1ccccc1,-1%,7%,nt,0%,nt,0%
CCN(CC)C(=O)COc1ccc2c3c(c(=O)oc2c1C)CCCC3,-2%,0%,nt,0%,nt,-4%
Cc1ccc(-n2c(-c3ccc(Br)cc3)nc3c(cnn3-c3ccccc3)c2=O)cc1,-5%,nt,nt,nt,-6%,nt
COc1ccc(Nc2ncnc3sc(-c4ccccc4)cc23)cc1OC,12µM*,0%,3%,1%,-6%,0%
COc1ccc(-n2nc(C(=O)NCC(=O)N3CCOCC3)c3ccccc3c2=O)cc1OC,24µM*,-5%,nt,-5%,nt,-1%
CCOc1ccc2nc(SCC(=O)c3ccccc3)sc2c1,15µM*,18µM*,1%,16%,16%,29%
O=C(Nc1ccc(C(=O)N2CCOCC2)cc1)Nc1cccc2ccccc12,15µM*,?,-17%,13%,-43%,-1%
Cc1ccc(C)c(NC(=O)c2cnc3n(c2=O)CCS3)c1,-18%,15%,-5%,?,?,4.5µM*
Cc1ccnc(NC(=O)/C=C/c2ccccc2[N+](=O)[O-])c1,3.4µM*,2.6µM*,-29%,2µM*,2.8µM*,0.56µM*
CCN1CCN(CCNC(=O)CCCn2nc(C)c3c(C)n(-c4ccc(C)cc4)nc3c2=O)CC1,-1%,6%,nt,-5%,nt,-8%
CN(C)/N=C/C=C1\CCC/C(=C/c2cccs2)C1=O,0.85µM*,?,nt,?,nt,3.2µM*
COc1ccc(NC(=S)NNC(=O)c2cccs2)cc1,-6%,?,-2%,0%,25%,4µM*
COC(=O)c1ccc(C(=O)NC(=S)Nc2nc3c(s2)CCCC3)cc1,15µM*,11%,3%,4µM*,?,?
